# According to paper PMC7862700, “An all-to-all approach to the identification of sequence-specific readers for epigenetic DNA modifications on cytosine”:
# Tests used:
# Test in all cases: DAPPL (digital affinity profiling via proximity ligation, sequencing); 10 mM Tris-HCl pH 7.5, 50 mM NaCl, 1 mM DTT, 4% glycerol, room temperature, 30 min; GST-TFs on glutathione beads, 16-mer random dsDNA library, 0.1% formaldehyde crosslink after washing; high values mean tight binding
# HSF1 = HSF1 (Homo sapiens, UniProt Q00613 1-529); conditions: protein: recombinant; tags: N-terminal GST; chain copies: 3; dsDNA, one strand shown
# Chain of HSF1 (Q00613 whole entry, the tested form may be a part): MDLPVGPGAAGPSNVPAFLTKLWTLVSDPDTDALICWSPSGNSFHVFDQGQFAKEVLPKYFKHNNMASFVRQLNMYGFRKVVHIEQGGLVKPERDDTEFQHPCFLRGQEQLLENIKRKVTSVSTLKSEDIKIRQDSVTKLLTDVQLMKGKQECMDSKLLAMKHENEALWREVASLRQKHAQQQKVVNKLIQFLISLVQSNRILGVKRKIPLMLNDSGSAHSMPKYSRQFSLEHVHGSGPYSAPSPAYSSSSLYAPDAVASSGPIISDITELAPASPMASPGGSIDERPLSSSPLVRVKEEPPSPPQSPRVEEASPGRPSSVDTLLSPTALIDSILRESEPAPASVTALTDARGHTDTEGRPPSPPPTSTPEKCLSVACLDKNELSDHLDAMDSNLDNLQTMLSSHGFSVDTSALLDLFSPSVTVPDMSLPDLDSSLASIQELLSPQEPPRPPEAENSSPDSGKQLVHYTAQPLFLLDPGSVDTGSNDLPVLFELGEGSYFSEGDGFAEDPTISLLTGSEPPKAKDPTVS
# How it was run: (§1)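 Human transcription factors were made in yeast as GST fusions, captured on glutathione beads and barcoded with DNA. With a tag-only sample included, the pool was incubated with 200 nmole of a random double-stranded 16-mer DNA library in Tris/NaCl/DTT/glycerol buffer at room temperature for 30 min, then crosslinked with 0.1% formaldehyde after washing, ligated by proximity, amplified and sequenced. For binding signal, each hexamer's read frequency for a factor is divided by its frequency for the tag-only sample.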
# SPDEF = molecular target: T1, SPDEF (Homo sapiens, UniProt O95238 1-335); conditions: protein: recombinant; tags: N-terminal GST; dsDNA, one strand shown
# T1 sequence: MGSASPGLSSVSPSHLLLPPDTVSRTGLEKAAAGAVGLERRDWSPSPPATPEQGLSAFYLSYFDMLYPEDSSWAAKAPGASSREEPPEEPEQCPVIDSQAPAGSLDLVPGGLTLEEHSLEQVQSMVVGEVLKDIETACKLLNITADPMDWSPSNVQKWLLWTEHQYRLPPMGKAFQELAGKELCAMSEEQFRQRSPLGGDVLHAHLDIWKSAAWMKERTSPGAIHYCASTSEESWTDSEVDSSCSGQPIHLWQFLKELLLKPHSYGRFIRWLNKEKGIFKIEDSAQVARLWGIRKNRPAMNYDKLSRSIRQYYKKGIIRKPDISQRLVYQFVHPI
# How it was run: as §1
# ELF5 = molecular target: T2, ELF5 (Homo sapiens, UniProt Q9UKW6-2 1-255); conditions: protein: recombinant; tags: N-terminal GST; dsDNA, one strand shown
# T2 sequence: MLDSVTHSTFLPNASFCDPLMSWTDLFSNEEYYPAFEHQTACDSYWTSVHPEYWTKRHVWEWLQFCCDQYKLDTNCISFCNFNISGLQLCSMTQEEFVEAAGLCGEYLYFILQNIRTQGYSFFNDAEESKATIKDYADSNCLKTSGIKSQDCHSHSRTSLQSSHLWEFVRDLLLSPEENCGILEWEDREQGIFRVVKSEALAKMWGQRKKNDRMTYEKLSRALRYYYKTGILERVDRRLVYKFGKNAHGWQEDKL
# How it was run: as §1
# CRX = CRX (Homo sapiens, UniProt O43186 1-299); conditions: protein: recombinant; tags: N-terminal GST; dsDNA, one strand shown
# Chain of CRX (O43186 whole entry): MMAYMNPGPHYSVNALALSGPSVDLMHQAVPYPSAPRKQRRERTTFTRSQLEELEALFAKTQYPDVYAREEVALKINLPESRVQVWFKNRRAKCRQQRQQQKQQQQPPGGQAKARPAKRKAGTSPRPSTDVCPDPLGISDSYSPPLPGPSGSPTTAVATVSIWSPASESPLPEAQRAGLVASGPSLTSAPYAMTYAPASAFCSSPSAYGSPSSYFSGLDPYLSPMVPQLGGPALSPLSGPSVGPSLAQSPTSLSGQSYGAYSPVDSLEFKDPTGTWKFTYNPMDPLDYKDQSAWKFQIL
# How it was run: as §1
# ETS2 = molecular target: T3, ETS2 (Homo sapiens, UniProt P15036 1-469); conditions: protein: recombinant; tags: N-terminal GST; dsDNA, one strand shown
# T3 sequence: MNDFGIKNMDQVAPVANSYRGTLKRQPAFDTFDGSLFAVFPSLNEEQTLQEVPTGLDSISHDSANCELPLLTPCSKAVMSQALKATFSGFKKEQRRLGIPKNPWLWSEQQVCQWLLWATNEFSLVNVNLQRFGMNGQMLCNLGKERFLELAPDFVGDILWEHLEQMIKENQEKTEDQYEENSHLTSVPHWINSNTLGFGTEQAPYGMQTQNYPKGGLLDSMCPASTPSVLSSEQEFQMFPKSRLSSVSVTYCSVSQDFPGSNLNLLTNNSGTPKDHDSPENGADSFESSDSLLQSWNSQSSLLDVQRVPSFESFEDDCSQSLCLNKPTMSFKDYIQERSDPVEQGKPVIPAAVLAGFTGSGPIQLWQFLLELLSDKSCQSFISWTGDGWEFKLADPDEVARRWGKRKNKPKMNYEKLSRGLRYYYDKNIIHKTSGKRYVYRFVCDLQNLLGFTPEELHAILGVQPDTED
# How it was run: as §1
# FEV = molecular target: T4, FEV (Homo sapiens, UniProt Q99581 1-238); conditions: protein: recombinant; tags: N-terminal GST; dsDNA, one strand shown
# T4 sequence: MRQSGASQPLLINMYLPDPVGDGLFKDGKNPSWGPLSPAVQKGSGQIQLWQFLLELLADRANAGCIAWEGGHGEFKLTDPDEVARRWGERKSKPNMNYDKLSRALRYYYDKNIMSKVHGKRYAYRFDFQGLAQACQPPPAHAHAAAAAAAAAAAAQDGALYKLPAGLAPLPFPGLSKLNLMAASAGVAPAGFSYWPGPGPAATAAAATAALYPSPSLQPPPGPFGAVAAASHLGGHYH
# How it was run: as §1
sequence,measurement,setting,value
GGTTCT,binding signal,HSF1,"1.54 fold enrichment (6-mer frequency, TF over GST control)"
same,binding signal,SPDEF,"1.01 fold enrichment (6-mer frequency, TF over GST control)"
same,binding signal,ELF5,"1.01 fold enrichment (6-mer frequency, TF over GST control)"
CGCGAT,binding signal,HSF1,"1.23 fold enrichment (6-mer frequency, TF over GST control)"
same,binding signal,CRX,"1.1 fold enrichment (6-mer frequency, TF over GST control)"
same,binding signal,ETS2,"1.07 fold enrichment (6-mer frequency, TF over GST control)"
same,binding signal,SPDEF,"1.05 fold enrichment (6-mer frequency, TF over GST control)"
same,binding signal,ELF5,"1.04 fold enrichment (6-mer frequency, TF over GST control)"
TAGTTG,binding signal,CRX,"1.03 fold enrichment (6-mer frequency, TF over GST control)"
AGAACA,binding signal,HSF1,"2.37 fold enrichment (6-mer frequency, TF over GST control)"
same,binding signal,CRX,"1.22 fold enrichment (6-mer frequency, TF over GST control)"
same,binding signal,SPDEF,"1.03 fold enrichment (6-mer frequency, TF over GST control)"
CGCCAT,binding signal,ELF5,"1.03 fold enrichment (6-mer frequency, TF over GST control)"
TGTCAA,binding signal,ETS2,"1.03 fold enrichment (6-mer frequency, TF over GST control)"
same,binding signal,ELF5,"1.01 fold enrichment (6-mer frequency, TF over GST control)"
ATTGAG,binding signal,CRX,"1.11 fold enrichment (6-mer frequency, TF over GST control)"
same,binding signal,ETS2,"1 fold enrichment (6-mer frequency, TF over GST control)"
same,binding signal,SPDEF,"1.01 fold enrichment (6-mer frequency, TF over GST control)"
GCCGCA,binding signal,FEV,"1.01 fold enrichment (6-mer frequency, TF over GST control)"
same,binding signal,ETS2,"1 fold enrichment (6-mer frequency, TF over GST control)"
GTTTGT,binding signal,SPDEF,"1.01 fold enrichment (6-mer frequency, TF over GST control)"
same,binding signal,ELF5,"1.03 fold enrichment (6-mer frequency, TF over GST control)"
CGTACG,binding signal,SPDEF,"1.02 fold enrichment (6-mer frequency, TF over GST control)"
GTCGAC,binding signal,FEV,"1.02 fold enrichment (6-mer frequency, TF over GST control)"
same,binding signal,ETS2,"1.04 fold enrichment (6-mer frequency, TF over GST control)"
same,binding signal,SPDEF,"1.06 fold enrichment (6-mer frequency, TF over GST control)"
ATGCGT,binding signal,FEV,"1.01 fold enrichment (6-mer frequency, TF over GST control)"
same,binding signal,ETS2,"1.02 fold enrichment (6-mer frequency, TF over GST control)"
same,binding signal,SPDEF,"1.07 fold enrichment (6-mer frequency, TF over GST control)"
same,binding signal,ELF5,"1.03 fold enrichment (6-mer frequency, TF over GST control)"
GATACA,binding signal,ETS2,"1.05 fold enrichment (6-mer frequency, TF over GST control)"
same,binding signal,SPDEF,"1.24 fold enrichment (6-mer frequency, TF over GST control)"
same,binding signal,ELF5,"1 fold enrichment (6-mer frequency, TF over GST control)"
TCAGCC,binding signal,FEV,"1.04 fold enrichment (6-mer frequency, TF over GST control)"
same,binding signal,CRX,"1.17 fold enrichment (6-mer frequency, TF over GST control)"
same,binding signal,ETS2,"1 fold enrichment (6-mer frequency, TF over GST control)"
same,binding signal,SPDEF,"1.03 fold enrichment (6-mer frequency, TF over GST control)"
